This is a sample that favours compounds with a hit; in the whole collection about 19% have one here.
HT1080 IDH1KD tx: qHTS for induction of synthetic lethality in tumor cells producing 2HG: qHTS for the HT-1080-IDH1KD cell line; 360,000 tested, 2% active; HT-1080 IDH1 knockdown viability, ATP luminescence, 48 h; Potency, µM (titrated, usually from 46.1 µM), without a hit: top-dose activity, negative = toxicity, actives largely listed as cytotoxic;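 also: potency is read from the fitted curve at half-maximal effect; 0% = DMSO wells and -100% = cell-free medium wells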
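Assay cells: HT-1080 with IDH1 knockdown, 750 per well, RPMI/5% FBS. Exposure: 48 h at 37 °C following 2 h pre-incubation. Read: CellTiter-Glo luminescence; fitted concentration-response, curve class assigned.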
IL-1B inflam inh: qHTS for Inhibitors of Inflammasome Signaling: IL-1-beta AlphaLISA Primary Screen; THP-1 LPS/ATP IL-1B secretion, AlphaLISA, 16 h; stronger effect = lower value; activity change, % at 57.5 µM; 360,000 tested, 4.7% active; AID 743279, 2014; in the data active = activity change below about -50%; inconclusive = mostly about -30% to -49%
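THP-1 cells pretreated 1 hr with compounds (up to 57.5 uM final), then stimulated with LPS (250 ng/mL final) plus ATP (1.25 mM final); secreted IL-1B measured by AlphaLISA after 16 hr, decreased signal indicating inhibition.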
HT1080-NT tox: qHTS for induction of synthetic lethality in tumor cells producing 2HG: qHTS for the HT-1080-NT fibrosarcoma cell line; HT-1080-NT fibrosarcoma viability, CellTiter-Glo ATP luminescence, 48 h; Potency, µM (titrated, usually from 46.1 µM), without a hit: top-dose activity, negative = less viability, usual class: cytotoxic; 360,000 tested, 1.6% active;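 also: NT is the 2HG producing partner of a matched IDH1 knockdown line; potency is read from the fitted curve at half-maximal effect; 0% = DMSO-treated cells and -100% = media-only wells without cells; nearly all actives have a fitted effect of over 55% in size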
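Read-out is CellTiter-Glo luminescence after 10 minutes at room temperature, following 48 hours' compound treatment of HT-1080-NT cells (750 cells/well, RPMI, 5% FBS, 37 degrees C).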
DT40 TDP1 CPT: qHTS for Inhibitors of human tyrosyl-DNA phosphodiesterase 1 (TDP1): qHTS in cells in presence of CPT; Potency, µM (highest dose often 46.2 µM), for the others: at the highest dose activity change, negative = growth inhibition, usual class: inhibitors; AID 686979, 2013; chicken DT40 Tdp1-/-;hTDP1 cells + 20 nM CPT, ATP luminescence, 48 h; 420,000 tested, 12% active; also: potency is read from the fitted curve at half-maximal effect; nearly all actives have a fitted effect of over 55% in size
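Chicken DT40 Tdp1-/- cells complemented with human TDP1, 400 cells/well, exposed to compounds plus 20 nM camptothecin for at least 48 h at 37 C; viability read as ATP content by CellTiter-Glo luminescence.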
DT40 TDP1 no CPT: qHTS for Inhibitors of human tyrosyl-DNA phosphodiesterase 1 (TDP1): qHTS in cells in absence of CPT; DT40 Tdp1-/- hTDP1 cells, no CPT, ATP luminescence, 48 h; Potency, µM (doses to about 46.2 µM), for inactives: at the top dose activity change, negative = growth inhibition, usual class: inhibitors; 420,000 tested, 15% active; AID 686978, 2013; also: potency is read from the fitted curve at half-maximal effect; nearly all actives have a fitted effect of over 55% in size
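Chicken DT40 Tdp1-/- cells stably complemented with human TDP1 were seeded at 400 cells/well with DMSO in place of 20 nM camptothecin. After compound pinning, cells grew at least 48 hr at 37 °C; viability read by CellTiter-Glo luminescence.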
Starred values were filed as active, the others as inactive; ! = repeats disagree; [ ] = another dose, or the depositor's remark. Unless noted, calls follow the shape of the dose curve; as a rule, active = well fitted curve in the direction sought with a large enough effect; inconclusive = small, poorly fitted or top-dose-only effect, or another doubt; inactive = no such curve, though single readings can be large; an effect the other way counts as inactive or inconclusive. Unless noted, % is scaled to controls: 0 for no effect and ±100 for the full control effect.

What do the screens show for `Cc1ccc(-n2nnnc2SCc2ccccn2)cc1C`?
HT1080 IDH1KD tx: -2%; IL-1B inflam inh: -12; HT1080-NT tox: -1%; DT40 TDP1 CPT: -10%; DT40 TDP1 no CPT: inconclusive

How did COc1ccc(-c2nc3cnc(N4CCOCC4)nc3n(CCC#N)c2=O)cc1 do in these assays?
DT40 TDP1 CPT: 10%; DT40 TDP1 no CPT: 0%

What do the screens show for `CCOC(=O)c1c(C)[nH]c(C)c1S(=O)(=O)N1CCC(C(=O)NCc2ccc(N(C)C)cc2)CC1`?
DT40 TDP1 CPT: -12%; DT40 TDP1 no CPT: -19%

How did CC1=CC2C(=O)c3cccc(O)c3C(=O)C2C(O)=C1 (stereo unspecified) do in these assays?
DT40 TDP1 CPT: 23%[9.04 µM]; DT40 TDP1 no CPT: 7%[9.04 µM]

What do the screens show for `Cn1cc(/C=N/n2cnc3sc4c(c3c2=O)CCCC4)c2ccccc21`?
HT1080 IDH1KD tx: -1%; IL-1B inflam inh: 13; HT1080-NT tox: 2%; DT40 TDP1 CPT: 13µM*; DT40 TDP1 no CPT: 10µM*

What do the screens show for `O=C(CC1Sc2ccccc2NC1=O)NNc1ccc(Cl)cc1Cl` (stereo unspecified)?
HT1080 IDH1KD tx: inconclusive; IL-1B inflam inh: -58*; HT1080-NT tox: inconclusive; DT40 TDP1 CPT: inconclusive; DT40 TDP1 no CPT: inconclusive

What do the screens show for `CC1CCN(C(=O)Cn2cc(SCC(=O)Nc3ccccc3C(F)(F)F)c3ccccc32)CC1`?
DT40 TDP1 CPT: inconclusive; DT40 TDP1 no CPT: 21µM*

How did CCc1ccc(C2c3[nH]c4ccccc4c3CCN2C(=O)CN2CCN(CC)CC2)cc1 (stereo unspecified) do in these assays?
HT1080 IDH1KD tx: inconclusive; IL-1B inflam inh: -72*; HT1080-NT tox: 23µM*; DT40 TDP1 CPT: inconclusive; DT40 TDP1 no CPT: 26µM*

How did Cc1nc(NC(=O)c2ccccc2)sc1-c1csc(N)n1 do in these assays?
HT1080 IDH1KD tx: inconclusive; IL-1B inflam inh: 0; HT1080-NT tox: -19%; DT40 TDP1 CPT: inconclusive; DT40 TDP1 no CPT: inconclusive

Results for CN(C)CC(O)COc1cccc(OCC(O)CN(C)C)c1 (stereo unspecified) ?
HT1080 IDH1KD tx: 12%; IL-1B inflam inh: -6; HT1080-NT tox: 0%; DT40 TDP1 CPT: 14%; DT40 TDP1 no CPT: -3%

How did COc1ccc(S(=O)(=O)N(CC(=O)Nc2ccc3c(c2)OCO3)c2ccccc2OC)cc1 do in these assays?
HT1080 IDH1KD tx: -18%; IL-1B inflam inh: -9; HT1080-NT tox: -3%; DT40 TDP1 CPT: 21µM*; DT40 TDP1 no CPT: 15µM*

How did COc1cc(CCCN2C(=S)NC[C@@H]2Cc2ccccc2)cc(OC)c1OC do in these assays?
HT1080 IDH1KD tx: 0%; IL-1B inflam inh: -27; HT1080-NT tox: 8%; DT40 TDP1 CPT: 26µM*; DT40 TDP1 no CPT: 16µM*

How did COC(=O)c1c(N)n(-c2cc(Cl)cc(Cl)c2)c2nc3ccccc3nc12 do in these assays?
DT40 TDP1 CPT: 16µM*; DT40 TDP1 no CPT: 9.2µM*

What do the screens show for `CN(C)CCCN(C(=O)CCOc1ccccc1)c1nc2ccc(F)cc2s1`?
HT1080 IDH1KD tx: 21µM*; IL-1B inflam inh: -86*; HT1080-NT tox: 18µM*; DT40 TDP1 CPT: 2.9µM*; DT40 TDP1 no CPT: 2.9µM*

Results for Clc1cc2nc[nH]c2cc1Cl ?
HT1080 IDH1KD tx: -13%; IL-1B inflam inh: 18; HT1080-NT tox: -17%; DT40 TDP1 CPT: 2%; DT40 TDP1 no CPT: -17%

How did COc1ccc(CCC(=O)N2c3ccccc3N=C(c3ccc(C(F)(F)F)cc3)C2C(=O)NC(C)C)cc1 (stereo unspecified) do in these assays?
HT1080 IDH1KD tx: inconclusive; IL-1B inflam inh: 50; HT1080-NT tox: inconclusive; DT40 TDP1 CPT: 23µM*; DT40 TDP1 no CPT: inconclusive

Results for Cc1cc(=O)oc2c(C)c(OCC(=O)N3CCN(C(=O)C4COc5ccccc5O4)CC3)ccc12 (stereo unspecified) ?
HT1080 IDH1KD tx: -4%; IL-1B inflam inh: -6; HT1080-NT tox: -4%; DT40 TDP1 CPT: inconclusive; DT40 TDP1 no CPT: 16µM*

What do the screens show for `O=C1Cc2cc(S(=O)(=O)N3CCN(c4cccc(Cl)c4)CC3)ccc2N1`?
HT1080 IDH1KD tx: 1%; IL-1B inflam inh: -14; HT1080-NT tox: -4%; DT40 TDP1 CPT: -5%; DT40 TDP1 no CPT: 3%

Results for C[C@H](CO)N1C[C@H](C)[C@@H](CN(C)S(=O)(=O)c2ccc(F)cc2)Oc2ccc(NC(=O)C3CCCCC3)cc2C1=O ?
HT1080 IDH1KD tx: 4%; IL-1B inflam inh: -23; HT1080-NT tox: 0%; DT40 TDP1 CPT: inconclusive; DT40 TDP1 no CPT: 16µM*

Results for Nn1c(COc2ccccc2F)nnc1SCC(=O)NC1CCCC1 ?
HT1080 IDH1KD tx: 0%; IL-1B inflam inh: 12; HT1080-NT tox: -4%; DT40 TDP1 CPT: -14%; DT40 TDP1 no CPT: -4%

What do the screens show for `CN1CCC/C1=C/C=C1\SC(=S)NC1=O`?
HT1080 IDH1KD tx: 13%; IL-1B inflam inh: -20; HT1080-NT tox: -3%; DT40 TDP1 CPT: -16%; DT40 TDP1 no CPT: -3%

How did OCCOCCn1c(C2CCCN2c2nc(-c3ccc(F)cc3)cs2)nc2cc(Cl)c(Cl)cc21 (stereo unspecified) do in these assays?
HT1080 IDH1KD tx: inconclusive; IL-1B inflam inh: -54*; HT1080-NT tox: inconclusive; DT40 TDP1 CPT: inconclusive; DT40 TDP1 no CPT: 21µM*

Results for CC(=O)NCCNc1ncnc2ccc(-c3ccccc3Cl)cc12 ?
DT40 TDP1 CPT: -9%; DT40 TDP1 no CPT: inconclusive

What do the screens show for `CCCc1cc(CNC(=O)C2CCC(=O)N(Cc3ccccc3OC)C2)on1` (stereo unspecified)?
HT1080 IDH1KD tx: 18%; IL-1B inflam inh: 21; HT1080-NT tox: 11%; DT40 TDP1 CPT: -2%; DT40 TDP1 no CPT: 1%

How did Cc1nn2c(-c3cccc(NC(=O)CSc4nc5ccccc5o4)c3)nnc2c2ccccc12 do in these assays?
HT1080 IDH1KD tx: -23%; IL-1B inflam inh: -17; HT1080-NT tox: -23%; DT40 TDP1 CPT: 12µM*; DT40 TDP1 no CPT: 7.3µM*

How did CC12CCC(C(NC(=S)NN)C1=O)C2(C)C (stereo unspecified) do in these assays?
HT1080 IDH1KD tx: 22%; IL-1B inflam inh: 0; HT1080-NT tox: 12%; DT40 TDP1 CPT: -13%; DT40 TDP1 no CPT: inconclusive

From PubChem
